Test results as given in the supplement of paper PMC10849652.
About 8,800 targets were measured; listed, in parts, are those with a hit and a random draw of the rest. About 0.5% of all pairs of compound and target were hits.

What was measured:
Assay in all cases: log2 fold change, soluble protein after heating vs DMSO (PISA); higher = thermal stabilisation; K562 lysate, 10 uM; active = over 0.2 and 3.5 SD of the protein, either way, in both replicates (recomputed)
ibrutinib = compound: C=CC(=O)N1CCC[C@@H](n2nc(-c3ccc(Oc4ccccc4)cc3)c3c(N)ncnc32)C1 [ibrutinib]
Outline: (§1)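 K562 pellets were dounce-homogenised in PBS pH 7.4 with 1 mM MgCl2, and the crude extract at 1 mg/mL protein was treated with 10 μM compound for 30 min. Aliquots were heated for 3 min across 48°C-58°C, pooled, and brought to 0.5% NP-40 at 4°C; soluble protein was the supernatant after 21,000xg for 90 min. Soluble protein was quantified by TMTpro 16plex LC-MS/MS with channel sums equalised, and reported as log2 fold change in thermal stability against DMSO controls, with values from duplicates.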

[1] = compound: CC(=O)c1cnc2ccc(-c3cc(Cl)c(O)c(Cl)c3)nc2c1N[C@H]1CC[C@H](CN(C)C)CC1
Outline: as §1

ralimetinib = compound: CC(C)(C)Cn1c(N)nc2ccc(-c3[nH]c(C(C)(C)C)nc3-c3ccc(F)cc3)nc21 [ralimetinib]
Outline: as §1

[2] = compound: CC(C)(O)CC(=O)NCCn1ccc2ncnc(Nc3ccc(Oc4cccc(C(F)(F)F)c4)c(Cl)c3)c21
Outline: as §1

[3] = compound: CC(C)C1=C2N=C(C=C(N2N=C1)NCC3=CC=CC=C3)NCCCCCCN
Outline: as §1

[4] = compound: CC1=C(C(CC(=O)N1)C2=CC=C(C=C2)C(F)(F)F)C(=O)NC3=C(C=C4C(=C3)C=NN4)F
Outline: as §1

[5] = compound: CC1=C(C2=C(C=C1)C(=O)C3=CC=CC=C3N2CCCN)C
Outline: as §1

[6] = compound: CC1=C(C=C(C=C1)NC(=O)C2=CC(=CC=C2)C(C)(C)C#N)NC3=CC4=C(C=C3)N=CN(C4=O)C
Outline: as §1

[7] = compound: CC1=C(C=C(C=C1)NC(=O)C2=CC(=CC=C2)N(C)C)NC(=O)C3=CC=C(C=C3)O
Outline: as §1

[8] = compound: CC1=CC=C(C=C1)SC2=C3C=C(SC3=CN=C2)C(=O)N
Outline: as §1

Measured: log2 fold change

SMC3 (UniProt Q9UQE7)
inactive: ibrutinib 0.002 | [1] -0.001 | ralimetinib -0.023 | [2] 0.003 | [3] -0.002 | [4] -0.004 | [5] 0.01 | [6] -0.014 | [7] 0.011 | [8] 0.01

SMC4 (UniProt Q9NTJ3)
inactive: ibrutinib -0.002 | [1] -0.005 | ralimetinib -0.015 | [2] -0.012 | [3] -0.009 | [4] -0.006 | [5] 0.002 | [6] -0.016 | [7] 0.023 | [8] 0.013

SKA3 (UniProt Q8IX90)
inactive: ibrutinib 0.001 | [1] -0.032 | ralimetinib -0.021 | [2] -0.038 | [3] 0.007 | [4] 0.027 | [5] -0.011 | [6] 0.027 | [7] 0.025 | [8] -0.046

SMAD2 (UniProt Q15796)
inactive: ibrutinib 0.041 | [1] -0.014 | ralimetinib 0.025 | [2] 0.012 | [3] 0.005 | [4] -0.061 | [5] -0.014 | [6] 0.054 | [7] 0.029 | [8] 0.017

SYNRG (UniProt Q9UMZ2)
inactive: ibrutinib -0.023 | [1] -0.028 | ralimetinib -0.016 | [2] -0.083 | [3] 0.015 | [4] -0.019 | [5] -0.018 | [6] -0.042 | [7] 0.022 | [8] -0.052

TARBP1 (UniProt Q13395)
inactive: ibrutinib -0.021 | [1] 0.036 | ralimetinib 0.162 | [2] 0.03 | [3] -0.051 | [4] -0.027 | [5] -0.077 | [6] 0.002 | [7] 0.035 | [8] -0.036

SMC2 (UniProt O95347)
UniProt O95347, sequence (O95347 whole entry, looked up): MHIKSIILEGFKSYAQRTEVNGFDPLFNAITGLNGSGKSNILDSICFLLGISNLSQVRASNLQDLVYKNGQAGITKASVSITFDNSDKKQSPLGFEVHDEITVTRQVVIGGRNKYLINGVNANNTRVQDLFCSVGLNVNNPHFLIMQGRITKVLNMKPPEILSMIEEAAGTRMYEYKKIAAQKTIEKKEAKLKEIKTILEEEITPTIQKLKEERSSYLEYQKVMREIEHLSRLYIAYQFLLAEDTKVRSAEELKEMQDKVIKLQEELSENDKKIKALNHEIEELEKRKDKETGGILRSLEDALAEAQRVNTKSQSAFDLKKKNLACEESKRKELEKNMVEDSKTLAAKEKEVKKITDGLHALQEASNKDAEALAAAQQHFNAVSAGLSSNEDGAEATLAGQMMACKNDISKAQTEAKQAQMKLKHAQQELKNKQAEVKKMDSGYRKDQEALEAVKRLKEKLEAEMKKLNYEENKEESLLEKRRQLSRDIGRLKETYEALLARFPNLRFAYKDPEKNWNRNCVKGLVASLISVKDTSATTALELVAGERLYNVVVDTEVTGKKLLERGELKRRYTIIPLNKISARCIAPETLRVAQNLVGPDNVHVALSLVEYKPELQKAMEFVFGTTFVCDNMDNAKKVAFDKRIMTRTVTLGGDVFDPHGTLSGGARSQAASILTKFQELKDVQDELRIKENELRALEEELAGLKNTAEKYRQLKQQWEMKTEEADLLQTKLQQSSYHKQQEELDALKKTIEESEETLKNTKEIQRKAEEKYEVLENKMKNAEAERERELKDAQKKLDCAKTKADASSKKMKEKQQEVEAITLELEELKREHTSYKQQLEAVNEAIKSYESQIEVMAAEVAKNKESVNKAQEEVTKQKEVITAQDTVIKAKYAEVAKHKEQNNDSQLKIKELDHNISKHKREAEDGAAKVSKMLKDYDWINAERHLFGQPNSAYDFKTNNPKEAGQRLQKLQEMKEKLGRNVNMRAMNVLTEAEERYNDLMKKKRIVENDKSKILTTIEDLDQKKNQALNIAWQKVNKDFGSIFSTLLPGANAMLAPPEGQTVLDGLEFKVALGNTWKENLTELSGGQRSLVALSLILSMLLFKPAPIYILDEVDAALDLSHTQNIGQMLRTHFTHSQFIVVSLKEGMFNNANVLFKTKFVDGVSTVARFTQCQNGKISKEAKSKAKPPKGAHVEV
inactive: ibrutinib 0.014 | [1] -0.011 | ralimetinib -0.016 | [2] -0.008 | [3] 0.014 | [4] -0.012 | [5] 0 | [6] 0 | [7] 0.013 | [8] 0.001

SPIRE1 (UniProt Q08AE8)
inactive: ibrutinib 0.082 | [1] -0.031 | ralimetinib -0.028 | [2] 0.011 | [3] -0.014 | [4] -0.069 | [5] 0.002 | [6] 0.014 | [7] 0.016 | [8] -0.05

SH3BP5L (UniProt Q7L8J4)
UniProt Q7L8J4, sequence (Q7L8J4 whole entry, looked up): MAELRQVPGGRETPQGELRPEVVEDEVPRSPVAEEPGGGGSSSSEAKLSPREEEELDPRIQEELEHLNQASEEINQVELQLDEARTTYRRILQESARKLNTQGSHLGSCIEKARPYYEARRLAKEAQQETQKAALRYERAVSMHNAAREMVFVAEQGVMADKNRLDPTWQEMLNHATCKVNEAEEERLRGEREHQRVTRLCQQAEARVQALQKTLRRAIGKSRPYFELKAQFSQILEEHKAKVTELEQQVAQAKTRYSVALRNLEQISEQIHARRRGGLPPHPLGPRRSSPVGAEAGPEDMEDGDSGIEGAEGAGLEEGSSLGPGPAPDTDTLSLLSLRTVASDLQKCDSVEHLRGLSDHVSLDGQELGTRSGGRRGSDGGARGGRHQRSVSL
inactive: ibrutinib 0.007 | [1] 0.013 | ralimetinib -0.024 | [2] -0.035 | [3] 0.032 | [4] 0.009 | [5] -0.02 | [6] 0.021 | [7] -0.017 | [8] -0.045

STK25 (UniProt O00506)
inactive: ibrutinib -0.021 | [1] 0.165 | ralimetinib -0.071 | [2] 0.007 | [3] -0.006 | [4] -0.02 | [5] -0.038 | [6] -0.042 | [7] 0.035 | [8] -0.025

SSB (UniProt P05455)
inactive: ibrutinib -0.007 | [1] -0.009 | ralimetinib -0.005 | [2] -0.006 | [3] 0.004 | [4] -0.015 | [5] -0.013 | [6] -0.006 | [7] 0.007 | [8] 0.006

SH3BP2 isoform 4 (UniProt P78314)
inactive: ibrutinib 0.096 | [1] -0.084 | ralimetinib 0.07 | [2] 0.137 | [3] -0.004 | [5] -0.297 | [6] 0.03 | [7] -0.126 | [8] 0.073

SQLE (UniProt Q14534)
inactive: ibrutinib 0.028 | [1] 0.051 | ralimetinib 0.081 | [2] -0.047 | [3] 0 | [4] -0.02 | [5] -0.006 | [6] 0.039 | [7] -0.06 | [8] -0.027

STK11IP (UniProt Q8N1F8)
UniProt Q8N1F8, sequence (Q8N1F8 whole entry, looked up): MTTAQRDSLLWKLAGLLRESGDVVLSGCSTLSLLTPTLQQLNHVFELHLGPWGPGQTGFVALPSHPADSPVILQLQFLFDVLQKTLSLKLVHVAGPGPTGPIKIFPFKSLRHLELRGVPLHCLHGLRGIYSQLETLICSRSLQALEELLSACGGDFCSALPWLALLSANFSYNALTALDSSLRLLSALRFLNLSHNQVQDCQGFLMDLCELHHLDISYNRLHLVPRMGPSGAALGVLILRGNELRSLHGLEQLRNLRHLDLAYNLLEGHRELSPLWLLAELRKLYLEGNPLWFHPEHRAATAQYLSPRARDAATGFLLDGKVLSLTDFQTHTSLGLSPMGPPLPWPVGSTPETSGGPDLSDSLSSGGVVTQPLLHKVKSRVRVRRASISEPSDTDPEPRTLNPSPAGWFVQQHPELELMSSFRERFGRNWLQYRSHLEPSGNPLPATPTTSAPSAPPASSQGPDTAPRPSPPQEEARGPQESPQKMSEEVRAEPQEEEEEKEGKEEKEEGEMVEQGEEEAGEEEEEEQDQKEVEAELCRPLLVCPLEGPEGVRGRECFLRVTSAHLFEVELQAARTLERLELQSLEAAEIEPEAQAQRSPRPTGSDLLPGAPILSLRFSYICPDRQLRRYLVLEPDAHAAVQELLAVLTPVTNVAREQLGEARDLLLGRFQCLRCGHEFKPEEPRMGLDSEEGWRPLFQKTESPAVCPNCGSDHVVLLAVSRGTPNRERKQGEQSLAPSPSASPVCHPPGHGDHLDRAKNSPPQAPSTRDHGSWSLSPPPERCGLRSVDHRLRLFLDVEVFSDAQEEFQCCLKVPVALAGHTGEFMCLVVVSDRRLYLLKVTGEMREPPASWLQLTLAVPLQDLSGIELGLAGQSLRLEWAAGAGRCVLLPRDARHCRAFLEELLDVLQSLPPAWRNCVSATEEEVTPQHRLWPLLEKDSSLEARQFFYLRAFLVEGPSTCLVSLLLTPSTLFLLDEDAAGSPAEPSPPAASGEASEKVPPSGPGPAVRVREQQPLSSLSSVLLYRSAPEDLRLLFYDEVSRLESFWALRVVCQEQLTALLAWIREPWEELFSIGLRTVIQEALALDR
inactive: ibrutinib -0.016 | [1] -0.024 | ralimetinib 0.044 | [2] -0.055 | [3] 0 | [4] 0.046 | [5] 0.024 | [6] -0.009 | [7] 0 | [8] 0.015

TANGO6 (UniProt Q9C0B7)
UniProt Q9C0B7, sequence (Q9C0B7 whole entry, looked up): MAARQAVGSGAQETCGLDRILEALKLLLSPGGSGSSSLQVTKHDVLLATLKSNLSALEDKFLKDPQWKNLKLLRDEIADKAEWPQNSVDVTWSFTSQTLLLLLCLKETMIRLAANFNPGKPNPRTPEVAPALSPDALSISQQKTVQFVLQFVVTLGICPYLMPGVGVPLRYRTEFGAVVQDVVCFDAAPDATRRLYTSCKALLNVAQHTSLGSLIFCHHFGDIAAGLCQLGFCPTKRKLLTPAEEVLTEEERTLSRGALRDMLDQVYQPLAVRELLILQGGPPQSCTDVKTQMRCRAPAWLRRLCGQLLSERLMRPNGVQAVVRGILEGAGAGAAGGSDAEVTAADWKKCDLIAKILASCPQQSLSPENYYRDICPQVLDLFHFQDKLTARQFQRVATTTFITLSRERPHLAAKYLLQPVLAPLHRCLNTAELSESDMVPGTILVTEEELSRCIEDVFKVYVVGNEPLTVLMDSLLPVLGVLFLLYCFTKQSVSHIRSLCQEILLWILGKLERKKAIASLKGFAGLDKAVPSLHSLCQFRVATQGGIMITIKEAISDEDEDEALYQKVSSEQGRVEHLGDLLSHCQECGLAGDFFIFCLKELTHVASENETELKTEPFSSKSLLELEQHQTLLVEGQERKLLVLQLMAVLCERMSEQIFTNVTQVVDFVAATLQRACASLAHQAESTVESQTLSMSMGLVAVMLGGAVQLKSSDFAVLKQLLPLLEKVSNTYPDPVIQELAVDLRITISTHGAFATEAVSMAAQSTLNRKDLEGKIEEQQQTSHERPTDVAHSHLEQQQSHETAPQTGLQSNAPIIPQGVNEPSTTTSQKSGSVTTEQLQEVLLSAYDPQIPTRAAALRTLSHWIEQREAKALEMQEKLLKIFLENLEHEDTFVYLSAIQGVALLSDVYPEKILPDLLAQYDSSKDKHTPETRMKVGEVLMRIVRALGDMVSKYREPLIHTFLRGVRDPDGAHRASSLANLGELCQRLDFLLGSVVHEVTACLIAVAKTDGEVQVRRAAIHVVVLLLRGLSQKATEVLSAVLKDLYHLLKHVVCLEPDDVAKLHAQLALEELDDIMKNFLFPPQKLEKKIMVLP
inactive: ibrutinib -0.056 | [1] 0.039 | ralimetinib 0.023 | [2] 0.02 | [3] -0.067 | [4] -0.028 | [5] -0.017 | [6] -0.013 | [7] -0.02 | [8] -0.011

SYF2 (UniProt O95926)
inactive: ibrutinib 0.094 | [1] 0.023 | ralimetinib -0.019 | [2] 0.001 | [3] -0.02 | [4] -0.027 | [5] -0.122 | [6] 0.037 | [7] 0.066 | [8] -0.061

SZT2 (UniProt Q5T011)
inactive: ibrutinib -0.225 | [1] -0.102 | ralimetinib 0.14 | [2] -0.07 | [3] -0.135 | [4] 0.076 | [5] 0.126 | [7] -0.134 | [8] 0.105

SKA1 (UniProt Q96BD8)
inactive: ibrutinib 0.002 | [1] 0.033 | ralimetinib -0.023 | [2] -0.017 | [3] 0.044 | [4] 0.014 | [5] 0.066 | [6] -0.017 | [7] 0.033 | [8] 0.007

STK39 (UniProt Q9UEW8)
inactive: ibrutinib -0.114 | [1] 0.011 | ralimetinib 0.012 | [2] -0.041 | [3] -0.015 | [4] 0.007 | [5] -0.045 | [6] -0.02 | [7] 0.037 | [8] -0.019

SOX5 (UniProt P35711)
UniProt P35711, sequence (P35711 whole entry, looked up): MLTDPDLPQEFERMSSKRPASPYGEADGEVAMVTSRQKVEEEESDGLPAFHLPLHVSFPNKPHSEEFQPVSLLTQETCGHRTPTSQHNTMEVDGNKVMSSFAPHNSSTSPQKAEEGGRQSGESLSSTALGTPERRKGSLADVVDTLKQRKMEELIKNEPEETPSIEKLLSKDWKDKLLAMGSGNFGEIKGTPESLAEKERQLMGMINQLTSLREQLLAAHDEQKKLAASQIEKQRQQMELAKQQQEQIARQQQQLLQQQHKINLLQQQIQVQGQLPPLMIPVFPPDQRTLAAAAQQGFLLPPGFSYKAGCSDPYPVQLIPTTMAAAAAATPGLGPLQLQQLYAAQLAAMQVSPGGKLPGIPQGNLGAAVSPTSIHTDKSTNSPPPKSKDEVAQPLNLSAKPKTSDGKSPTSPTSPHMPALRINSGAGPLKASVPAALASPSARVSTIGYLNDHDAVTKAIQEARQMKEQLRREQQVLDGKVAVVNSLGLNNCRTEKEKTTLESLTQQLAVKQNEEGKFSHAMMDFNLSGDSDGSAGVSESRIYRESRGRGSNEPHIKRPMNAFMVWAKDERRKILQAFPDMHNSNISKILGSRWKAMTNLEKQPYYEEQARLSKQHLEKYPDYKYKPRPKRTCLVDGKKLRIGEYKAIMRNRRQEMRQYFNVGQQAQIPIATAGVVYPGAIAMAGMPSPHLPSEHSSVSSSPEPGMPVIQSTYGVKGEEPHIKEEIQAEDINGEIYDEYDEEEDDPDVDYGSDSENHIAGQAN
inactive: ibrutinib -0.064 | [1] 0.14 | ralimetinib -0.049 | [2] 0.02 | [3] 0.091 | [5] 0.053 | [6] 0.036 | [7] 0.088 | [8] -0.105

SSX5 isoform 2 (UniProt O60225)
UniProt O60225, sequence (O60225 whole entry, looked up): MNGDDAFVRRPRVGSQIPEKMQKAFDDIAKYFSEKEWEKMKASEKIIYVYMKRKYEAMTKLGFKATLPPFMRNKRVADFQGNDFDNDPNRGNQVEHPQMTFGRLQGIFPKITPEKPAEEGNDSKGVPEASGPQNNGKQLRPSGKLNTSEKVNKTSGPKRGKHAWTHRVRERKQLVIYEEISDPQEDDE
inactive: ibrutinib -0.081 | [1] 0.028 | ralimetinib 0 | [2] 0.032 | [3] -0.261 | [4] -0.089 | [7] -0.018 | [8] -0.003

SRRT (UniProt Q9BXP5)
inactive: ibrutinib 0.013 | [1] 0 | ralimetinib 0.026 | [2] 0.006 | [3] -0.01 | [4] -0.024 | [5] -0.012 | [6] -0.008 | [7] 0.043 | [8] -0.001

SYNE2 isoform 2 (UniProt Q8WXH0)
inactive: ibrutinib 0 | [1] -0.003 | ralimetinib 0.018 | [2] -0.076 | [3] -0.106 | [4] -0.153 | [5] -0.047 | [6] 0.04 | [7] -0.005 | [8] 0.006

SLC26A6 (UniProt Q9BXS9)
inactive: ibrutinib -0.242 | [1] 0.018 | ralimetinib 0.019 | [2] -0.056 | [3] -0.05 | [4] -0.157 | [5] -0.022 | [6] 0.017 | [7] 0.033 | [8] -0.056

SMTN isoform 6 (UniProt P53814)
inactive: ibrutinib -0.03 | [1] -0.072 | ralimetinib -0.02 | [2] -0.004 | [3] -0.009 | [4] 0.074 | [5] -0.013 | [6] 0.054 | [7] 0.05 | [8] 0.135

SPAG5 (UniProt Q96R06)
inactive: ibrutinib -0.005 | [1] 0.039 | ralimetinib -0.001 | [2] 0.017 | [3] -0.013 | [4] 0.03 | [5] -0.024 | [6] -0.024 | [7] 0.008 | [8] -0.005

SRGN (UniProt P10124)
UniProt P10124, sequence (P10124 whole entry, looked up): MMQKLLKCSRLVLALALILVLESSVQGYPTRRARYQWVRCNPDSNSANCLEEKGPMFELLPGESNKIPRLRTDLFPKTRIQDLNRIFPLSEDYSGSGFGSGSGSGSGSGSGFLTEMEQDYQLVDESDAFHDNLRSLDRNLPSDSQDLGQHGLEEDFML
inactive: ibrutinib 0.109 | [1] 0.084 | ralimetinib 0.001 | [2] -0.159 | [3] -0.018 | [5] -0.079 | [6] 0.104 | [7] -0.064 | [8] -0.064

SORBS3 (UniProt O60504)
inactive: ibrutinib -0.005 | [1] 0.067 | ralimetinib 0.099 | [2] -0.113 | [3] -0.035 | [5] -0.158 | [6] 0.046 | [7] -0.05 | [8] -0.114

SMARCAD1 isoform 2 (UniProt Q9H4L7)
inactive: ibrutinib 0.006 | [1] -0.021 | ralimetinib 0.022 | [2] -0.016 | [3] 0.007 | [4] 0.008 | [5] 0.012 | [6] 0.021 | [7] 0.014 | [8] -0.022

SMYD3 (UniProt Q9H7B4)
inactive: ibrutinib -0.009 | [1] -0.002 | ralimetinib 0.032 | [2] -0.012 | [3] 0.034 | [4] -0.037 | [5] -0.028 | [6] 0.038 | [7] 0.036 | [8] -0.027
